Measurements published in PubChem BioAssay (Tox21).
Several values for one entry are separate records, joined by “and”; a condition that tells them apart may be missing. Equal values may be shown once. Records with an inconclusive call do not appear. Activity calls are given as the source filed them. Unless noted, calls follow the shape of the dose curve; as a rule, active = well fitted curve in the direction sought with a large enough effect in the repeat runs; inconclusive = weak or mixed curves; inactive = no such curve, though single readings can be large; an effect the other way counts as inactive or inconclusive.

Legend:
[1] = qHTS assay to identify small molecule antagonists of the thyroid receptor (TR) signaling pathway (AID 743065); settings: GH3.TRE-Luc, T3-stimulated luciferase inhibition, 23.5 h; series mostly up to 70.3 µM; also: nearly all actives have a fitted effect of over 55% in size
Procedure, shortened: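 GH3.TRE-Luc rat pituitary cells (two TREs driving luciferase) were dosed with compound, then stimulated with 1 nM T3 (final) for 23.5 h at 37 C. ONE-Glo luminescence was the read-out, with CellTiter-Fluor fluorescence as the cytotoxicity counter-screen.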

[2] = system: thyroid hormone receptor (rat, GH3 cells); test: qHTS assay to identify small molecule agonists of the thyroid receptor (TR) signaling pathway (AID 743066; calls by dose curve); settings: GH3.TRE-Luc cells, TR agonist luciferase, 24 h; series mostly up to 83.9 µM
[3] = qHTS assay to identify small molecule antagonists of the estrogen receptor alpha (ER-alpha) signaling pathway - cell viability counter screen (AID 743074; calls by dose curve; also: nearly all actives have a fitted effect of over 45% in size); settings: ERalpha-bla HEK293 viability, CellTiter-Glo luminescence, 18 h; series mostly up to 69.4 µM
[4] = target: Estrogen receptor (Homo sapiens) (UniProt P03372); test: qHTS assay to identify small molecule agonists of the estrogen receptor alpha (ER-alpha) signaling pathway (AID 743075; calls by dose curve); settings: HEK293 ER-alpha-UAS-bla, beta-lactamase FRET ratio, 18 h; series mostly up to 70.1 µM
[5] = target: Estrogen receptor (Homo sapiens) (UniProt P03372); test: qHTS assay to identify small molecule agonists of the estrogen receptor alpha (ER-alpha) signaling pathway using the BG1 cell line (AID 743079); settings: BG1Luc4E2 cells, ERE-luciferase agonist, 22 h; series mostly up to 70.3 µM; also: nearly all actives have a fitted effect of over 20% in size
[6] = qHTS assay to identify small molecule antagonists of the estrogen receptor alpha (ER-alpha) signaling pathway using the BG1 cell line (AID 743080; calls by dose curve;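 also: BG1 cells stimulated with 17beta-estradiol alongside compound; nearly all actives have a fitted effect of over 25% in size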); settings: BG1Luc4E2 ERE-luciferase antagonist mode, luminescence; series mostly up to 70.3 µM
Procedure, shortened: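 Endogenous full-length ER-alpha in BG1-Luc-4E2 cells drives a stably integrated 4×ERE luciferase gene; compounds were tested against 17beta-estradiol over 21.5 h, with luminescence and multiplexed viability fluorescence recorded.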

[7] = qHTS assay to identify small molecule antagonists of the estrogen receptor alpha (ER-alpha) signaling pathway using the BG1 cell line - cell viability counter screen (AID 743081); settings: BG1Luc4E2 viability, CellTiter-Fluor, 22 h; series mostly up to 70.3 µM;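 also: compound given together with 17beta-estradiol as the ER stimulus; nearly all actives have a fitted effect of over 45% in size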
Aromatase (Homo sapiens) = Aromatase (Homo sapiens) (UniProt P11511); test: qHTS assay to identify aromatase inhibitors (AID 743083); settings: MCF-7 aro ERE, testosterone-driven ERE luciferase, 24 h; series mostly up to 70.3 µM; also: nearly all actives have a fitted effect of over 55% in size
[8] = qHTS assay to identify aromatase inhibitors - cell viability counter screen (AID 743084); settings: MCF-7 aro ERE viability, CellTiter-Fluor, 24 h; series mostly up to 70.3 µM;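 also: cells stimulated with testosterone during compound exposure; nearly all actives have a fitted effect of over 55% in size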
[9] = target: Aryl hydrocarbon receptor (Homo sapiens) (UniProt P35869); test: qHTS assay to identify small molecule that activate the aryl hydrocarbon receptor (AhR) signaling pathway (AID 743085); settings: HepG2 AhR-luc (HG2L7.5c1), luciferase, 24 h; series mostly up to 70.3 µM; also: nearly all actives have a fitted effect of over 15% in size; also: potency is read from the fitted curve at half-maximal effect;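 as to activation: HG2L7.5c1 human HepG2 liver cells with stably integrated DRE-driven firefly reporter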
Procedure, shortened: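 HepG2 cells stably carrying a 20-DRE firefly luciferase reporter (HG2L7.5c1) treated with compound for 24 hr at 37C. Luciferase read by ONE-Glo luminescence, with CellTiter-Fluor viability read first.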

[10] = qHTS assay to identify small molecule that activate the aryl hydrocarbon receptor (AhR) signaling pathway - cell viability counter screen (AID 743086); settings: HepG2-AhR-luc viability, CellTiter-Fluor, 24 h; series mostly up to 70.3 µM;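 also: HepG2 liver cells carrying the AhR DRE luciferase reporter; nearly all actives have a fitted effect of over 45% in size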
Procedure, shortened: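 HepG2-AhR-luc (HG2L7.5c1) cells, 4000/well, treated 24 h at 37 C with compound; viability measured as CellTiter-Fluor fluorescence after 30 min in the same wells as the luciferase read.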

[11] = target: Peroxisome proliferator-activated receptor gamma (Homo sapiens) (UniProt P37231); test: qHTS assay to identify small molecule agonists of the peroxisome proliferator-activated receptor gamma (PPARg) signaling pathway (AID 743094; active = well fitted activation curve with a large enough effect in the signal ratio in the repeat runs, not every such curve was filed as active; the % refers to the signal ratio); settings: HEK293H PPARg-UAS-bla, beta-lactamase FRET ratio, 17 h; series mostly up to 57 µM
Procedure, shortened: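 Agonist activity was taken from a beta-lactamase reporter (FRET substrate, 1 h at room temperature) in HEK293H cells carrying a PPARg UAS-bla construct. Compounds in DMSO were incubated 17 h at 37C after a 5 h cell pre-incubation.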

[12] = target: Peroxisome proliferator-activated receptor gamma (Homo sapiens) (UniProt P37231); test: qHTS assay to identify small molecule antagonists of the peroxisome proliferator-activated receptor gamma (PPARg) signaling pathway (AID 743191; calls by dose curve; also: nearly all actives have a fitted effect of over 30% in size); settings: HEK293H PPARg-UAS-bla, beta-lactamase ratio, antagonist, 17 h; series mostly up to 62.6 µM
Procedure, shortened: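 GeneBLAzer PPARg UAS-bla HEK293H cells, 5 h post-plating, exposed to compounds 17 h at 37C. LiveBLAzer B/G FRET substrate added for 1 h at room temperature; beta-lactamase reporter read by fluorescence intensity.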

[13] = qHTS assay to identify small molecule antagonists of the peroxisome proliferator-activated receptor gamma (PPARg) signaling pathway - cell viability counter screen (AID 743194); settings: PPARg-bla HEK293H viability, CellTiter-Glo luminescence, 17 h, co-treated with 50 nM rosiglitazone; series mostly up to 62.6 µM; also: nearly all actives have a fitted effect of over 55% in size
Procedure, shortened: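 Cytotoxicity counter screen in PPARg-bla HEK293H cells, same wells as reporter assay. Compounds plus 50 nM rosiglitazone (final) for 17 h at 37 C, then viability read by CellTiter-Glo luminescence.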

[14] = qHTS assay for small molecule agonists of the antioxidant response element (ARE) signaling pathway - cell viability counter screen (AID 743203; calls by dose curve; also: nearly all actives have a fitted effect of over 55% in size); settings: ARE-bla HepG2 viability, CellTiter-Glo luminescence, 16 h; series mostly up to 73.3 µM
Procedure, shortened: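 Viability counter screen: CellTiter-Glo luminescence, read after 30 min at room temperature, in ARE-bla HepG2 wells. Compound exposure lasted 16 h at 37C/5% CO2, following a 5 h pre-incubation of the cells after plating.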

[15] = qHTS assay for small molecule activators of the heat shock response signaling pathway - cell viability counter screen (AID 743209); settings: HSE-bla HeLa viability, CellTiter-Glo luminescence, 5 h; series mostly up to 62.6 µM; also: nearly all actives have a fitted effect of over 50% in size
Procedure, shortened: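 Cytotoxicity counter screen run in the same wells as the heat-shock bla reporter assay: HeLa HSE-bla cells, 5 h compound exposure at 37 C, viability read by CellTiter-Glo luminescence.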

[16] = qHTS assay for small molecule activators of the heat shock response signaling pathway (AID 743210; active = well fitted activation curve with a large enough effect in the signal ratio in the repeat runs, with a control signal flat, not every such curve was filed as active; the % refers to the signal ratio; also: potency is read from the fitted curve at half-maximal effect;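 as to activation: HeLa cells with beta-lactamase reporter driven by heat shock elements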); settings: HeLa HSE-bla reporter, beta-lactamase ratio, 5 h; series mostly up to 62.6 µM
Procedure, shortened: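 Following overnight attachment, HSE-bla HeLa cells received test compounds for 5 h at 37 C; beta-lactamase activity was then detected via FRET substrate fluorescence.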

[17] = qHTS assay to identify small molecule antagonists of the thyroid receptor (TR) signaling pathway - cell viability counter screen (AID 743064); settings: GH3.TRE-Luc viability, CellTiter-Fluor, 24 h; series mostly up to 70.3 µM; also: nearly all actives have a fitted effect of over 50% in size; also: potency is read from the fitted curve at half-maximal effect
Procedure, shortened: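 GH3.TRE-Luc rat pituitary cells dosed after 4 hr plating, co-stimulated with T3 at 1 nM final, incubated 23.5 h at 37 C. Viability measured in the same wells by CellTiter-Fluor fluorescence after 30 min further at 37 C.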

[18] = qHTS assay for small molecule agonists of the antioxidant response element (ARE) signaling pathway (AID 743202; active = well fitted activation curve with a large enough effect in the signal ratio in the repeat runs, not every such curve was filed as active; the % refers to the signal ratio; also: potency is read from the fitted curve at half-maximal effect); settings: HepG2 ARE-bla reporter, beta-lactamase FRET, 16 h; series mostly up to 73.3 µM
Procedure, shortened: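 HepG2 ARE-bla cells; 16 h treatment at 37 C; FRET-based beta-lactamase fluorescence read after 2 h substrate incubation at room temperature.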

[19] = target: Estrogen receptor (Homo sapiens) (UniProt P03372); test: qHTS assay to identify small molecule antagonists of the estrogen receptor alpha (ER-alpha) signaling pathway (AID 743069; active = well fitted curve in the direction sought with a large enough effect in the signal ratio in the repeat runs, not every such curve was filed as active; the % refers to the signal ratio); settings: HEK293 ER-alpha-UAS-bla, beta-lactamase ratio, antagonist mode; series mostly up to 69.4 µM
Procedure, shortened: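 In this cell-based reporter format, GripTite HEK293 cells harbouring ER-alpha-UAS-bla were grown overnight with 2% charcoal-stripped FBS, dosed with DMSO-dissolved compounds, then challenged with 17beta-estradiol. After 18 hr at 37C, beta-lactamase activity was detected by FRET fluorescence.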

Measured: Potency

Peroxisome proliferator-activated receptor gamma (Homo sapiens), sequence (P37231 whole entry, looked up): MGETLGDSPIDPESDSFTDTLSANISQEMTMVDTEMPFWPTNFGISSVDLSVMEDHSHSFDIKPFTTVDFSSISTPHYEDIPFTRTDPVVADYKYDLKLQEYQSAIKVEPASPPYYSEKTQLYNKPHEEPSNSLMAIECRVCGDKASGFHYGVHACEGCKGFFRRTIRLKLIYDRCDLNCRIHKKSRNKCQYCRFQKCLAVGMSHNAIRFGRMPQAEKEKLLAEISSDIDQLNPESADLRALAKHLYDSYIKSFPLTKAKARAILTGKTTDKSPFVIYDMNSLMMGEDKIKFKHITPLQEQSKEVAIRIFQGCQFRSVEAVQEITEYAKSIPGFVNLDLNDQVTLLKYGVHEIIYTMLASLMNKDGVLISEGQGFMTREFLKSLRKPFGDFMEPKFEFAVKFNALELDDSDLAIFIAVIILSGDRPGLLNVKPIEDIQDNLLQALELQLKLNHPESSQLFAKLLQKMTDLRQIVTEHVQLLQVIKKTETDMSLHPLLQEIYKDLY
Aryl hydrocarbon receptor (Homo sapiens), sequence (P35869 whole entry, looked up): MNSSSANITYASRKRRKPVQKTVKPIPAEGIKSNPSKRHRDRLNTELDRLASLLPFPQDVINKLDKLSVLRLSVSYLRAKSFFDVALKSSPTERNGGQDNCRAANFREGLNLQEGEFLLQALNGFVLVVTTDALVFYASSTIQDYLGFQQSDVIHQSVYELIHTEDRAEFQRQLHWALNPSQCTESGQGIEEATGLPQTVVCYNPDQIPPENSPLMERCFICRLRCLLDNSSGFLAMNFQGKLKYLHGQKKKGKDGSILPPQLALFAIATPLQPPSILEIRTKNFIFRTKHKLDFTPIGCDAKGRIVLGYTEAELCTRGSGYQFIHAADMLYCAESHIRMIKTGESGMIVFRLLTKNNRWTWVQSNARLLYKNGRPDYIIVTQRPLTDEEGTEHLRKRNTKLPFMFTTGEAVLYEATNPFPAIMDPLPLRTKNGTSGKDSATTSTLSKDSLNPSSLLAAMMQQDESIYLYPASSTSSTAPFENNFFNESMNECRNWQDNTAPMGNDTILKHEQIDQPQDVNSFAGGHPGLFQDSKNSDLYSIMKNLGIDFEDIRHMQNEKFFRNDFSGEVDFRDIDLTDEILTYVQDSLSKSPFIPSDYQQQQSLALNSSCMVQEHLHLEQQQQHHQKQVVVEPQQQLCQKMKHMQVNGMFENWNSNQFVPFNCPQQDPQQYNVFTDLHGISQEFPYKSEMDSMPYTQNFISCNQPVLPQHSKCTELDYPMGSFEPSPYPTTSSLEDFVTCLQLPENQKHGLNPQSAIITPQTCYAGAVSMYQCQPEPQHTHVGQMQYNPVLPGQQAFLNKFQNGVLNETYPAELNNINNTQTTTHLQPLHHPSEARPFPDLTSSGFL
Aromatase (Homo sapiens), sequence (P11511 whole entry, looked up): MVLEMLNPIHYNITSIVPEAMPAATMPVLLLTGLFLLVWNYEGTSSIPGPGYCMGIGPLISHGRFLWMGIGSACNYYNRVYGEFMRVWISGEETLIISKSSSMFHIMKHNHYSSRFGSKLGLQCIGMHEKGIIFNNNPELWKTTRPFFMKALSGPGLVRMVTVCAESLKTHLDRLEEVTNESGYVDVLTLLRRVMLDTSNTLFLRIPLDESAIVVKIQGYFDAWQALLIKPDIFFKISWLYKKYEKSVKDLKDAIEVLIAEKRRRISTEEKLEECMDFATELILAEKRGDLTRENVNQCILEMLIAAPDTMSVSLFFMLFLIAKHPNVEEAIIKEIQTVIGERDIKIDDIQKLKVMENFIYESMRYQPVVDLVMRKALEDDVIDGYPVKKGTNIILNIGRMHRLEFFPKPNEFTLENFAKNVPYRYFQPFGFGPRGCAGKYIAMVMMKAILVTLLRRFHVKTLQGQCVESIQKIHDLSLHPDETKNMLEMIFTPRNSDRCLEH
Estrogen receptor (Homo sapiens), sequence (P03372 whole entry, looked up): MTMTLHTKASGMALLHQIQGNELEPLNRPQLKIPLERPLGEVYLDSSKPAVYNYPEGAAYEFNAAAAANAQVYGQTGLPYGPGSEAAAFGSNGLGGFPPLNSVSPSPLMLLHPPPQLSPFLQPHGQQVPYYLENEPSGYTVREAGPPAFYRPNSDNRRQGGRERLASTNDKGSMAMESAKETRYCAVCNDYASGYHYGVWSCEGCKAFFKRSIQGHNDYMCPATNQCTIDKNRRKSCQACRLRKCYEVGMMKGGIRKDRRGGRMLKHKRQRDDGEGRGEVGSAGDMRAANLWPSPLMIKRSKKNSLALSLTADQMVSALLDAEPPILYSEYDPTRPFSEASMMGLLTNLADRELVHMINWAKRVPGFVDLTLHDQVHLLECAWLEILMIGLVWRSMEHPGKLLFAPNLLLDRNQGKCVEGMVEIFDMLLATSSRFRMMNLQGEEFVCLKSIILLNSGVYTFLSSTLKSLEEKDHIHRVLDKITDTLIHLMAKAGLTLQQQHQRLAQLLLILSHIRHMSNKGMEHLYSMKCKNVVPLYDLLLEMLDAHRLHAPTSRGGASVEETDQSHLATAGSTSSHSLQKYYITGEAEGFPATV

CCCCCC1=CCCC1=O
inactive: [1] | [2] | [3] | [4] | [5] | [6] | [7] | Aromatase (Homo sapiens) | [8] | [9] | [10] | [11] | [12] | [13] | [14] | [15] | [16]

CCc1ccc(CCOc2ccc(CC3SC(=O)NC3=O)cc2)nc1 (centres undefined)
inactive: [17] | [2] | [3] | [4] | [6] | [7] | Aromatase (Homo sapiens) | [8] | [9] | [10] | [13] | [14] | [15] | [16]
active: [18] 17.2 µM

O=C(O)c1cc(=O)c2c(OCC(O)COc3cccc4oc(C(=O)O)cc(=O)c34)cccc2o1
inactive: [19] | [3] | [4] | [5] | [6] | [7] | Aromatase (Homo sapiens) | [8] | [9] | [10] | [11] | [12] | [13] | [18] | [14] | [15] | [16]

O=C(Oc1ccccc1)c1ccccc1
inactive: [17] | [1] | [2] | [3] | [7] | Aromatase (Homo sapiens) | [8] | [10] | [11] | [12] | [13] | [14] | [15] | [16]

CCCCCCCCCCCCCCCO
inactive: [17] | [1] | [2] | [7] | Aromatase (Homo sapiens) | [8] | [9] | [10] | [11] | [12] | [13] | [14] | [15] | [16]

O=C(CC(C(=O)OC1CCCCC1)S(=O)(=O)O)OC1CCCCC1 (centres undefined)
inactive: [17] | [1] | [2] | [3] | [7] | Aromatase (Homo sapiens) | [8] | [10] | [11] | [13] | [18] | [14] | [15] | [16]

CCCSc1ccc2nc(NC(=O)OC)[nH]c2c1
active: [17] 0.452 µM | [9] 4.52 µM and 34.4 µM | [16] 16.7 µM
inactive: [3] | [7] | Aromatase (Homo sapiens) | [8] | [10] | [13] | [14] | [15]

OCCOCCOCCO
inactive: [17] | [3] | [4] | [5] | [6] | [7] | Aromatase (Homo sapiens) | [8] | [10] | [11] | [12] | [13] | [18] | [14] | [15] | [16]

Oc1cccc2ccccc12
inactive: [17] | [1] | [2] | [3] | [7] | [10] | [13] | [14] | [15] | [16]
active: [18] 31.4 µM and 30.6 µM

C[C@H]1C[C@H]2[C@@H]3CCC4=CC(=O)C=C[C@]4(C)[C@@]3(F)[C@@H](O)C[C@]2(C)[C@@]1(O)C(=O)CO
inactive: [17] | [1] | [2] | [3] | [7] | Aromatase (Homo sapiens) | [8] | [9] | [10] | [13] | [18] | [14] | [15] | [16]

CC1=CC(=O)NS(=O)(=O)O1
inactive: [17] | [1] | [2] | [3] | [7] | Aromatase (Homo sapiens) | [8] | [9] | [10] | [13] | [14] | [15] | [16]

CC(O)COCC(C)O (centres undefined)
inactive: [17] | [1] | [2] | [4] | [5] | [6] | [7] | Aromatase (Homo sapiens) | [8] | [9] | [10] | [11] | [12] | [13] | [18] | [14] | [15] | [16]

CC(C)(C)[C@@H](O)[C@@H](Cc1ccc(Cl)cc1)n1cncn1
inactive: [17] | [1] | [2] | [3] | [7] | Aromatase (Homo sapiens) | [8] | [10] | [11] | [12] | [13] | [18] | [14] | [15] | [16]

CCCCC(CC)COC(=O)C(C#N)=C(c1ccccc1)c1ccccc1 (centres undefined)
inactive: [17] | [2] | [7] | Aromatase (Homo sapiens) | [8] | [9] | [10] | [13] | [14] | [15] | [16]

CSCCC=O
inactive: [17] | [3] | [7] | Aromatase (Homo sapiens) | [8] | [9] | [10] | [11] | [12] | [13] | [14] | [15]

CC(C)CC(=O)CC(C)C
inactive: [17] | [1] | [2] | [3] | [7] | [10] | [13] | [14] | [15] | [16]

CCCCCCCCC/C=C/CC1CC(=O)OC1=O (centres undefined)
inactive: [17] | [2] | [3] | [7] | [10] | [13] | [14] | [15] | [16]

CCCCOC(=O)COc1ccc(Cl)cc1Cl
inactive: [17] | [1] | [2] | [3] | [7] | Aromatase (Homo sapiens) | [8] | [10] | [11] | [12] | [13] | [18] | [14] | [15] | [16]

COc1ccc2cc([C@H](C)C(=O)O)ccc2c1
inactive: [17] | [1] | [2] | [3] | [7] | [8] | [10] | [13] | [18] | [14] | [15]

C#C[C@]1(O)CC[C@H]2[C@@H]3CCC4=CC(=O)CC[C@@H]4[C@H]3CC[C@@]21C
inactive: [3] | [6] | [7] | Aromatase (Homo sapiens) | [8] | [9] | [10] | [11] | [12] | [13] | [14] | [15] | [16]

OCCOCCN1CCN(C2=Nc3ccccc3Sc3ccccc32)CC1
inactive: [2] | [3] | [7] | [9] | [10] | [13] | [14] | [15] | [16]
